# PMC5540273 (PLoS ONE, 2017)
# Tested on: ULK3
# Details: concentration: 1 μM, replicates: in singlicate; n = 1
# 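Further: KINOMEscan kinase panel screen.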
row,SMILES,%Inh
1,O=C(NCCNc1ccnc(Nc2ccc(F)cc2)n1)Nc1ccc2c(c1)OCO2 [GSK1379882],21%
2,O=C(NCc1cccs1)c1cc(C(=O)c2c(Cl)cccc2Cl)c[nH]1 [GW823670],0%
3,Cc1ccc(-c2ccc3c(ccc4sc5c(c43)NC[C@@H](C)N=C5N(C)C)n2)cn1,0%
4,Cc1cc(Nc2nc(-c3cccc(C)n3)nc3ccccc23)ccn1 [GW872411],0%
5,Nc1nc(-c2ccccc2F)c(-c2ccnc3ccccc23)s1 [GW560459],4%
6,COc1ccc(-c2cc3c(C)nc(N)nc3n([C@H]3CC[C@H](O)CC3)c2=O)cn1,0%
7,OCCCNc1nccc(-c2c(-c3cccc(C(F)(F)F)c3)nn3cc(C(F)(F)F)ccc23)n1 [GW630813],0%
8,CN(C)c1cc(-c2ccc3c(N)n[nH]c3c2)nc(N)n1 [GSK2219329],9%
9,Cl.c1ccc(Cn2cnc3cc(Nc4ncnc5ccccc45)ccc32)cc1 [GW272142],5%
10,Cc1cccc(-c2cc(-c3c[nH]nc3-c3ccccn3)ccn2)c1 [GW679395],5%
11,CCC(=O)c1c(-c2ccccc2)c2cc(Cl)ccc2c(=O)n1Cc1cc(S(C)(=O)=O)n(CCC(C)(C)O)n1,0%
12,Cc1nnc(-c2ccc(C)c(-c3ccc(C(=O)O)cc3)c2)o1 [GW608005],0%
13,COc1cc2nccc(Nc3ccc(OCc4ccc(NC(C)=O)cc4)cc3)c2cc1OC.Cl [GW440135],13%
14,COC(=O)c1c(-c2ccccc2)c2cc(Br)ccc2c(=O)n1Cc1ccc(NC(=O)CCC(=O)O)cc1,16%
15,Cc1nc(N(C)[C@H]2CN(C(=O)CC#N)CC[C@H]2C)c2cc[nH]c2n1,0%
16,COc1cc2ncn(-c3cc(OCc4ccncc4)c(C(N)=O)s3)c2cc1OC [GSK336313],9%
17,CCC(=O)c1c(-c2ccccc2)c2cc(Cl)ccc2c(=O)n1Cc1cc(S(C)(=O)=O)n(CC(N)=O)n1,8%
18,CCS(=O)c1ccc(-c2coc3ccc(-c4nnc(C)o4)cc23)cc1 (stereo not drawn),0%

row,SMILES,%Inh
1,COc1ccc(-c2cc3c(C)nc(N)nc3n([C@H]3CC[C@H](OCCO)CC3)c2=O)cn1,3%
2,CC(C)(C)c1ccc(C(=O)Nc2cn3cc(-c4ccccc4)ccc3n2)cc1,12%
3,COc1cc(Nc2nccc(N3CCC(NC(=O)C4COc5ccccc5O4)C3)n2)cc(OC)c1OC (stereo not drawn) [GSK1379761],69%
4,CN1C(=O)C(Nc2ccccc2)=C(c2ccccc2)C1=O [SB-300079],7%
5,COc1ccc(-n2cnc3c(N)ncnc32)cc1 [SKF-97236],10%
6,CCc1ccc(-c2ccc3c(c2)-c2nn(C)cc2S(=O)(=O)N3C)cc1,0%
7,Cc1ccc(Oc2ccc(Nc3ncnc4cc[nH]c34)cc2C)cn1,22%
8,O=C(Nc1n[nH]c2nc(-c3ccccc3)c(Br)cc12)C1CC1 [SB-708998],11%
9,Cc1ccccc1COc1cc(-n2cnc3cc(Cl)ccc32)sc1C(N)=O [GW813349],0%
10,COc1cc(OC)cc(-c2cc3cnc(N)nc3nc2NC(=O)NC(C)(C)C)c1,0%
11,COc1cc(Nc2nccc(N3CCC(NC(=O)C(C)c4ccc(Cl)cc4)C3)n2)cc(OC)c1OC (stereo not drawn) [GSK1379757],42%
12,CCCC(=O)Nc1n[nH]c2ncc(-c3cccc4ccccc34)cc12 [SB-642057],26%
13,COc1ccc(-c2coc3ccc(-c4nnc(SCc5cccc(C#N)c5)o4)cc23)cc1,81%
14,Cc1nnc(-c2ccc3ncn(-c4ccc(S(C)=O)cc4)c3c2)o1 (stereo not drawn),0%
15,O=C1NC(=O)C(c2ccccc2)=C1Nc1cccc(O)c1 [SB-390534],26%
16,Nc1ncnc2c1ncn2-c1cccc2ccccc12 [SKF-97184],30%
17,COc1ccc(Nc2nccc(N3CCC(NS(=O)(=O)c4ccc(NC(C)=O)cc4)C3)n2)cc1 (stereo not drawn) [GSK1379729],42%
18,COc1cc2ncn(-c3cc(OCc4ccc(S(C)(=O)=O)cc4)c(C(N)=O)s3)c2cc1OC [GW869979],22%
